Experimental data as given in PubChem BioAssay (NCATS).
Records with an inconclusive call do not appear. Calls of active or inactive are those of the source. Calls follow the shape of the dose curve; as a rule, active = well fitted curve in the direction sought with a large enough effect; inconclusive = small, poorly fitted or top-dose-only effect, or another doubt; inactive = no such curve, though single readings can be large; an effect the other way counts as inactive or inconclusive.

What was measured:
[1] = Primary redox qHTS assay for identification of artifact compounds. (AID 1845223);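 also: 0% = DMSO and 100% = reference compound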
Summary of the method: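 Redox-cycling detection via DTT (250 uM final) oxidation coupled to Amplex Red (25 uM)/HRP (250 mU/mL) in HBSS. 15 min preincubation plus 30 min after DTT, room temperature. Ex/Em 525/598 nm; 4-parameter Hill fit against DMSO and 10 uM DA3003.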

[2] = target: Cytochrome P450 3A4 (Homo sapiens) (UniProt P08684); test: qHTS for inhibitors of CYP3A4 against the NCATS DSHEA and TCM libraries (AID 1919971);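 also: % is scaled to controls: 0 for no effect and ±100 for the full control effect; inhibition lowers luminescence from luciferin made by CYP3A4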
Summary of the method: (§1)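 Concentration-response screening with isoform-matched pro-luciferin substrates. The CYP reaction was initiated by NADPH regenerating solution and ran 30-45 min in darkness at room temperature.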

[3] = target: Cytochrome P450 2C9 (Homo sapiens) (UniProt P11712); test: qHTS for inhibitors of CYP2C9 against the NCATS DSHEA and TCM libraries (AID 1919973);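 also: luminogenic pro-luciferin CYP2C9 substrate turned into luciferin with NADPH regeneration; series mostly up to about 34 µM; % is scaled to controls: 0 for no effect and ±100 for the full control effect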
Summary of the method: as §1

[4] = target: Cytochrome P450 2C19 (Homo sapiens) (UniProt P33261); test: qHTS for inhibitors of CYP2C19 against the NCATS DSHEA and TCM libraries (AID 1919974);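 also: luminescence from luciferin released by CYP2C19 oxidation of a pro-luciferin substrate; % is scaled to controls: 0 for no effect and ±100 for the full control effect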
Summary of the method: as §1

[5] = KB-3-1 P-gp reporter qHTS against the NCATS DSHEA and TCM libraries (AID 1919975); also: 0% is about no effect
Summary of the method: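 CellTiter-Glo luminescence viability readout; KB-3-1 parental cells, 500/well, attached ~4 h, then compound for ~72 h, 37C, 5% CO2. Bortezomib intraplate control.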

[6] = target: Cytochrome P450 1A2 (Homo sapiens) (UniProt P05177); test: qHTS for inhibitors of CYPIA2 against the NCATS DSHEA and TCM libraries (AID 1919976);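 also: light from luciferin formed by CYP1A2 from a pro-luciferin substrate; series mostly up to about 37 µM; % is scaled to controls: 0 for no effect and ±100 for the full control effect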
Summary of the method: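 Enzyme and pro-luciferin substrate, or substrate alone as no-enzyme background, are pre-incubated with test samples for 15 min at room temperature. NADPH regeneration system (1x final) initiates a 30-45 min dark reaction; luciferase detection reagent follows before luminescence reading.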

[7] = qHTS Counterscreen for compound interference against the NCATS DSHEA and TCM libraries (AID 1919978); conditions: firefly luciferase detection reagent interference, luminescence;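 also: compounds preincubated with 1 µM D-luciferin or buffer before detection reagent; % of control where 0% means no effect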
Summary of the method: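 Luminescence counterscreen for detection-kit interference: compounds at 19.5 nM–39.8 uM final, 15 min RT with 1 uM D-luciferin or buffer only; detection reagent added, 30 min RT, then read.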

[8] = Dual reporter qHTS for agonist of Pregnane X Receptor (hPXR) against the NCATS DSHEA and TCM libraries: Fluorescence readout (AID 1920058); also: 0% is about no effect
Summary of the method: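 Cells were plated at 2000 per well and allowed to attach for 5 h. Test substances were pinned in and incubated roughly 24 h. CellTiter-Fluor was then added and fluorescence measured after 1 h.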

[9] = target: Nuclear receptor subfamily 1 group I member 2 (Homo sapiens) (UniProt O75469); test: Dual reporter qHTS for agonist of Pregnane X Receptor (hPXR) against the NCATS DSHEA and TCM libraries: Luminescence readout (AID 1920059); also: 0% is about no effect
Summary of the method: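 Luminescent PXR reporter read (ONE-Glo) after a CellTiter-Fluor viability read, following 24 h, 37C treatment of HepG2 cells stably carrying hPXR-Luc.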

[10] = target: Cytochrome P450 2D6 (Homo sapiens) (UniProt P10635); test: qHTS for inhibitors of CYP2D6 against the NCATS DSHEA and TCM libraries (AID 1919972); also: % is scaled to controls: 0 for no effect and ±100 for the full control effect
Summary of the method: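 CYP2D6 enzyme with pro-luciferin substrate in manufacturer buffer (typically 100 mM KPO4), preincubated 15 min RT with substances (most at 19.5 nM upward); NADPH regeneration system (1x) started 30–45 min RT reaction; P450-Glo luminescence read after 30 min; quinidine as intraplate control.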

Chain of Cytochrome P450 1A2 (Homo sapiens) (P05177 whole entry, looked up): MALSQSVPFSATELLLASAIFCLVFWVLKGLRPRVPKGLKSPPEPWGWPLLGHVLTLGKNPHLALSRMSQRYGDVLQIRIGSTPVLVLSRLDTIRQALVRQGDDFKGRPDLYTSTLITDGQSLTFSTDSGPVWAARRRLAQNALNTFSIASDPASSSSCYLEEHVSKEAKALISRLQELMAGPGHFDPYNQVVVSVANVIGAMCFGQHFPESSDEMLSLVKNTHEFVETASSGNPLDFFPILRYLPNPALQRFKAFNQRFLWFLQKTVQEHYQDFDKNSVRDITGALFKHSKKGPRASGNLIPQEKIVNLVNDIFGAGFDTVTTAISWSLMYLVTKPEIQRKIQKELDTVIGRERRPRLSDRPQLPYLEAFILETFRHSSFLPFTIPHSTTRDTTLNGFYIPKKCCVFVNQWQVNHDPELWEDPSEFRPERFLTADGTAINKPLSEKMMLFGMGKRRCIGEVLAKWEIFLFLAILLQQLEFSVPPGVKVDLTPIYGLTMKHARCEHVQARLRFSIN
Chain of Cytochrome P450 2C9 (Homo sapiens) (P11712 whole entry, looked up): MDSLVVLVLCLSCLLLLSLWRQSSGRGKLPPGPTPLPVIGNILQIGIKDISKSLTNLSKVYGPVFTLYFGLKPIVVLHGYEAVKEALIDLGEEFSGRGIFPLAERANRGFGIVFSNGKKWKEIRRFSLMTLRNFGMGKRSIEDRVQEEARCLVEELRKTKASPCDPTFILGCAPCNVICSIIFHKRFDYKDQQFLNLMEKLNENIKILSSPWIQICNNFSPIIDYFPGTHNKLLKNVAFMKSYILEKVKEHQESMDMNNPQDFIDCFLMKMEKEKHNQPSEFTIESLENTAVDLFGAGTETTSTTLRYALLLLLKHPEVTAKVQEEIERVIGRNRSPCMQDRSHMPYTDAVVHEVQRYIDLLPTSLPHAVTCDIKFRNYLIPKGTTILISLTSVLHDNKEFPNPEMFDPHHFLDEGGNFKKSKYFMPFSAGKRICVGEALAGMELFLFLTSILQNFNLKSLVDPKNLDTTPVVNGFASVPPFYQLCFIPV
Chain of Cytochrome P450 2C19 (Homo sapiens) (P33261 whole entry, looked up): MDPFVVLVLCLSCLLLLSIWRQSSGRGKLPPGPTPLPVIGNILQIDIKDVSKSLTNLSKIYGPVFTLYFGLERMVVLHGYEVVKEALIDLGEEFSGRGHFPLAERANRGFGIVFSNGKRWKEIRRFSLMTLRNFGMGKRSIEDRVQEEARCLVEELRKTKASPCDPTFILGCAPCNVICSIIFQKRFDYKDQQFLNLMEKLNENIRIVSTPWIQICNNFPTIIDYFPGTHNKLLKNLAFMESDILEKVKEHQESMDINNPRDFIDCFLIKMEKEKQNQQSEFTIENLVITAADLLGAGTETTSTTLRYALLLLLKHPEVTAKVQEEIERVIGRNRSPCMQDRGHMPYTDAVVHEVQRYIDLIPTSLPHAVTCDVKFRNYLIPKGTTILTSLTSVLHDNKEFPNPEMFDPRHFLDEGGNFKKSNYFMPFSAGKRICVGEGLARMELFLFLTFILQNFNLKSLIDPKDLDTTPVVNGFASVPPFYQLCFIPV
Chain of Nuclear receptor subfamily 1 group I member 2 (Homo sapiens) (O75469 whole entry, looked up): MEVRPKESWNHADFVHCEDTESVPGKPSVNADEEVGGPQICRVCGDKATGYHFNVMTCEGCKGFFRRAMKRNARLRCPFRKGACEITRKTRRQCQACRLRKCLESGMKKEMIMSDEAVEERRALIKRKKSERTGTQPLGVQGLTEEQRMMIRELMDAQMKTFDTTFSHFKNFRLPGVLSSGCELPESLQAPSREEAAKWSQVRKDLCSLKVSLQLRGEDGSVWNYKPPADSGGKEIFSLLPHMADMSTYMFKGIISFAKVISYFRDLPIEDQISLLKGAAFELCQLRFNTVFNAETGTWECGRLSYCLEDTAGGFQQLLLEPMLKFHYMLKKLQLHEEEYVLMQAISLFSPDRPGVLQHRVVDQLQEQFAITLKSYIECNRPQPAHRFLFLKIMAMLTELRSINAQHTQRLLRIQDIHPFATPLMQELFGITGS
Chain of Cytochrome P450 3A4 (Homo sapiens) (P08684 whole entry, looked up, canonical isoform): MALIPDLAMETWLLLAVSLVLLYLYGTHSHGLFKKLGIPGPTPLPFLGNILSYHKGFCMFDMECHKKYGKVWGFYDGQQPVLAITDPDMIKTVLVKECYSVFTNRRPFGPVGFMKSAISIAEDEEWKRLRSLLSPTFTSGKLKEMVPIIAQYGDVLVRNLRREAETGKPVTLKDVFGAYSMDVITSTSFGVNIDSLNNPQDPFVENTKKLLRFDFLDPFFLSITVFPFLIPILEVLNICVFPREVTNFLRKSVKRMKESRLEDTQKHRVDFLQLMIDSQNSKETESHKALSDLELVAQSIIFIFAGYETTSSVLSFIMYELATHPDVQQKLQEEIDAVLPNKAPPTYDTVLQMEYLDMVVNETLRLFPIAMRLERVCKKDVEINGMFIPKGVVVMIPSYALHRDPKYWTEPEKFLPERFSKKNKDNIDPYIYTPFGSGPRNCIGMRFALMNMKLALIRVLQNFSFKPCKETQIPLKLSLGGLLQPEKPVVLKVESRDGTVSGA
Chain of Cytochrome P450 2D6 (Homo sapiens) (P10635 whole entry, looked up): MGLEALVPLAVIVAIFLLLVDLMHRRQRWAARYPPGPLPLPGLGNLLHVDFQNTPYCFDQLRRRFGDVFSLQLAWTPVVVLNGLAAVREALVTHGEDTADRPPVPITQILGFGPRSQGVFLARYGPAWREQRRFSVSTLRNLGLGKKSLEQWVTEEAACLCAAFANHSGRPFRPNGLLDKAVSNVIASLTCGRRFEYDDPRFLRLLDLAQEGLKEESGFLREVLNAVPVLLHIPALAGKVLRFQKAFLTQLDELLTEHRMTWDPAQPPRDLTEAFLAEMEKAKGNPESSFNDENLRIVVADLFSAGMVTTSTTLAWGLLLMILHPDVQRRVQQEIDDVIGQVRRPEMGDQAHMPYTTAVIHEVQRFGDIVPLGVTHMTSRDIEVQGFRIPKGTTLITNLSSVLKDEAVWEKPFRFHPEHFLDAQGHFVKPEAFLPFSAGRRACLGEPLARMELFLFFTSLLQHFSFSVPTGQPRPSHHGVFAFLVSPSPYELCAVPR

CN[C@@H]1[C@@H](O)[C@@H](O[C@@H]2[C@@H](O)[C@H](O[C@H]3O[C@H](CN)[C@@H](O)[C@H](O)[C@H]3O)[C@@H](N)C[C@H]2NC(=O)[C@@H](O)CN)OC[C@]1(C)O
inactive: Potency [1]

O=C1NC(Cc2ccc(O)cc2)C(=O)N2CCCC12 (configuration not stated)
inactive: Potency [1]

Cc1c(C)c2c(c(C)c1O)CC[C@@](C)(CCC[C@H](C)CCC[C@H](C)CCCC(C)C)O2
inactive: outcome [2] | Potency [3] | Potency [4] | outcome [5] | outcome [6] | max response [7] -0.537% | outcome [8] | outcome [9]

CC(C)CNC(=O)/C=C/CCCCc1ccc2c(c1)OCO2
inactive: Potency [1]

CC1=CC(=O)C[C@H]2[C@@H]1CC[C@@H](C)[C@]21CO[C@H](c2ccoc2)C1=O
inactive: Potency [1]

C[C@H]1[C@H](C)CC[C@]2(C(=O)O)CC[C@]3(C)C(=CC[C@@H]4[C@@]5(C)C[C@@H](O)[C@H](O)[C@@](C)(CO)[C@@H]5CC[C@]43C)[C@H]12
inactive: Potency [1] | outcome [10] | Potency [3] | Potency [4] | outcome [5] | outcome [6] | max response [7] 2.22% | outcome [8] | outcome [9]

C[C@@H]1O[C@@H](O[C@H]2[C@H](OC(=O)[C@]34CCC(C)(C)C[C@H]3C3=CCC5[C@@]6(C)C[C@H](O)[C@H](O[C@@H]7O[C@H](CO[C@@H]8OC[C@H](O)[C@H](O)[C@H]8O)[C@@H](O)[C@H](O)[C@H]7O)C(C)(C)C6CC[C@@]5(C)[C@]3(C)C[C@H]4O)OC[C@@H](O)[C@@H]2O)[C@H](O)[C@H](O[C@@H]2OC[C@](O)(CO)[C@H]2O)[C@H]1O[C@@H]1OC[C@H](O)[C@H](O[C@@H]2OC[C@@H](O)[C@H](O)[C@H]2O)[C@H]1O (some centres not stated)
inactive: redox activity (% of DA3003) [1] 10.3% [at 11.5 µM]
